From PubChem BioAssay
Sampled rows, rich in hits. Any-hit rate of the full collection: about 22%.
Pf growth 96h: inhibits malaria parasite growth, 96 h; P. falciparum luciferase reporter growth, 96 h; actives 6.9% (n = 320,000); Potency, µM (titrated, usually from 28.7 µM), usual class: inhibitors; AID 504834
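Infected RBCs, 2% Hct / 0.05% parasitemia final; luciferase-reporter P. falciparum; cpd 96 h, 37 C, 5% CO2; luciferase detection reagent; luminescence.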
Pf growth 48h: inhibits P. falciparum growth in the first generation, 48 h | P. falciparum luciferase growth in erythrocytes, 48 h | Potency, µM (titrated, usually from 28.7 µM), most hits filed as inhibitors | actives 5.9% (n = 310,000)
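Luciferase-expressing P. falciparum in infected erythrocytes (2% hematocrit, 0.1% parasitemia final) in RPMI 1640/0.5% Albumax were exposed to compound for 48 hours at 37 C, 5% CO2; growth read as luminescence.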
Shiga toxin inh: blocks Shiga toxin action in Vero cells | actives 9.2% (n = 290,000) | AID 2315 | inhibition, % at 38.7 µM | Vero cells, Shiga toxin protein synthesis inhibition reporter; in the data active = inhibition mostly above about 28%, no sharp cut-off; inactive = mostly below about 43%
CHX counter: counter-screen for Shiga toxin inhibitors: cycloheximide protein synthesis inhibition; cell reporter, cycloheximide protein synthesis inhibition counterscreen; AID 2314; max response, %; actives 12% (n = 300,000); in the data active = max response mostly above about 13%, no sharp cut-off; inactive = mostly below about 14%; note: read at 38.3 µM for the half of the compounds with a filed dose
LmPK inhibitor: LmPK (Leishmania mexicana) enzyme inhibition; purified LmPK, Kinase-Glo ATP luminescence, 1 h; Potency, µM (series often up to 57.5 µM), usual class: inhibitors; actives 0.37% (n = 290,000); AID 1721
Target sequence (Q27686 whole entry, looked up): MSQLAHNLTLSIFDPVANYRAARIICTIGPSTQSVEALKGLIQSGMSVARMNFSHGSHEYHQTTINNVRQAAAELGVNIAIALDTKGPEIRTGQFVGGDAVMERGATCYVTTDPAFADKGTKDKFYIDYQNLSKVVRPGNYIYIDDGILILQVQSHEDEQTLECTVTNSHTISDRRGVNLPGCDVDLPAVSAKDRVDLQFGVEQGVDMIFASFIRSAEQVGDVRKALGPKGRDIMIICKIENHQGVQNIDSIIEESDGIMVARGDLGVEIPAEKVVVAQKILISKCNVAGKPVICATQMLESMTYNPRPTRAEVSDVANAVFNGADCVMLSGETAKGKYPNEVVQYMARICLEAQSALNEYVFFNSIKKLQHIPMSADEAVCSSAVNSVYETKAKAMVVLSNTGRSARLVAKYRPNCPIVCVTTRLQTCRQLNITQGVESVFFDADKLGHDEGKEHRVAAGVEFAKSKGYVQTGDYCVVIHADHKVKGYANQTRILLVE
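In 50 mM imidazole pH 7.2 with 7 mM MgCl2, LmPK (0.1 nM) turned over PEP (0.5 mM) and ADP (0.1 mM) for 1 h at room temperature. Luciferase read-out of ATP.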
A number is an active result; . = inactive; ? = inconclusive; / = no result given; [ ] = dose if it differs, or a comment. Unless noted, calls come from the whole dose curve; as a rule, active = well fitted inhibition curve with a large enough effect; inconclusive = small, poorly fitted or top-dose-only effect, or another doubt; inactive = no such curve, though single readings can be large or run the other way.

SMILES | Pf growth 96h | Pf growth 48h | Shiga toxin inh | CHX counter | LmPK inhibitor
Oc1cccc(Oc2ncc(C(F)(F)F)cc2Cl)c1 | . | . | . | . | .
O=C(c1cc[n+]([O-])cc1)N1CCCC(N2CCN(c3cccc(C(F)(F)F)c3)CC2)C1 (configuration not stated) | ? | 12µM | . | . | .
Cc1[nH]nc2nc(SCC(=O)NC3CCCCC3)n(-c3ccc(Br)cc3)c(=N)c12 | 13µM | . | . | . | .
O=C(NC1=NCCS1)c1cccc(S(=O)(=O)N2CCc3ccccc32)c1 | . | ? | . | . | .
CCS(=O)(=O)/N=C(\N)c1ccccc1 | . | . | . | 30 | .
CC(Sc1ccccc1)C(=O)Nc1ccc(S(=O)(=O)N2CCOCC2)cc1 (configuration not stated) | ? | ? | . | . | .
O=C(Cc1cccs1)Nc1cccc([N+](=O)[O-])c1 | ? | . | . | . | .
Cn1c(=O)n(C)c2cc(N3CCOCC3)c(NC(=O)c3cccc(Cl)c3)cc21 | 1.65µM | . | . | . | .
Cc1cccc(NC(=O)C2(c3ccccc3)CC2(Cl)Cl)c1 (configuration not stated) | ? | ? | . | . | .
Cc1c(C(=O)N2CCCC2)c(S(=O)(=O)Nc2ccccc2)c(C)n1C | . | . | . | . | .
CCN1C(=O)N(c2ccc(Cl)cc2)C(C)=CC1(C)C | . | . | . | . | .
Cc1ccccc1C(=O)Nc1cccc(NC(=O)c2ccc(F)cc2)c1 | 10.4µM | . | . | . | .
Cc1ccc(S(=O)(=O)Cc2cn3cccnc3n2)cc1 | . | . | . | . | .
Cc1ccc(-n2c(C)cc(/C=C3\SC(=O)NC3=O)c2C)cc1 | . | . | 83.3 | 31.9 | .
O=C(Nc1ccn(Cc2ccccc2F)n1)c1ccc(COc2ccccc2Cl)cc1 | / | ? | . | . | .
Cc1noc(C)c1S(=O)(=O)N1Cc2ccccc2CC1C(=O)N(C)C (configuration not stated) | . | . | . | . | .
CSc1nc2ccc(S(=O)(=O)N(C)C)cc2s1 | 12µM | / | . | . | .
CCOC(=O)C1(Cc2ccc(Cl)cc2)CCN(C(=O)c2cc(C)nc(C)n2)CC1 | ? | . | . | . | .
CCCOc1ccc(S(=O)(=O)Nc2ccccn2)c2ccccc12 | . | . | / | . | .
COC(=O)/C=C/c1ccc(C(=O)NCC(=O)N[C@@H](CCC(=O)OC)C(=O)N[C@@H](CC(C)C)C(N)=O)cc1 | / | / | . | . | /
CCOc1ccc(-c2c[n+]3c(n2-c2ccccc2)CCCCC3)cc1 | 0.93µM | 1.2µM | . | . | .
COc1ccc(N(C)S(=O)(=O)c2ccc3c(c2)NC(=O)CO3)c(OC)c1 | . | . | . | . | .
NC(=O)c1c(NC(=O)c2cccnc2)sc2c1CCCCC2 | . | . | / | . | .
CCN(CC)Cc1c(C(=O)N/N=C/c2cccs2)nnn1-c1nonc1N | . | . | . | . | .
COc1ccc(C(=O)C2CCCN(Cc3cccc4c3OCO4)C2)cc1OC (configuration not stated) | ? | . | . | . | .
SMILES | Pf growth 96h | Pf growth 48h | Shiga toxin inh | CHX counter | LmPK inhibitor
COC(=O)[C@H](CC(C)C)NC(=O)NC1CCCCC1C (some centres not stated) | / | . | . | . | .
Cn1nc(C(=O)Nc2ccc3c(c2)OCO3)c2ccccc2c1=O | ? | . | . | . | .
C=CCNC(=O)CN1C(=O)C2C3c4ccccc4C(c4ccccc43)C2C1=O (configuration not stated) | . | . | . | . | .
COC(=O)c1[nH]c2cc(OC)ccc2c1NC(=O)CN1CCN(c2cccc(C)c2)C(C)C1 (configuration not stated) | 10µM | 12µM | . | . | .
COC(=O)[C@@H]1C[C@H]1[C@@H](NC(=O)c1ccccc1)c1ccccc1 | . | . | . | . | .
N/C(=N\OC(=O)/C=C/c1ccccc1)c1cccnc1 | . | ? | 70 | 32 | .
CC(c1ccc(F)cc1)n1c(-c2cccs2)n[nH]c1=S (configuration not stated) | . | . | . | . | ?
CC1CC(N(C(=O)c2ccccc2Cl)c2ccccc2)c2ccccc2N1 (configuration not stated) | 11.7µM | ? | . | . | .
O=C(CCc1nnc(-c2ccc3c(c2)OCO3)o1)NCCc1ccccc1F | . | . | . | . | .
COc1ccc(/C=N/Nc2nc(Nc3ccccc3)nc(N3CCCCC3)n2)cc1OC | ? | ? | 147 | 34 | .
CNC(=O)c1[nH]cnc1C(=O)Nc1cccc(Cl)c1 | . | . | / | / | /
Cc1cc(C(=O)Nc2cccc(C(=O)O)c2)c(C)o1 | . | / | . | . | .
CCOC(=O)c1ccc2nc(C)c3c(c2c1)OC(C)C3 (configuration not stated) | . | ? | . | . | .
O=C(CCC(=O)OCCCC(F)(F)C(F)(F)F)NC1CCCCC1 | . | . | . | . | .
O=C(Cn1cc(Cl)ccc1=O)c1ccc(Cl)cc1 | . | . | . | 16 | .
CCCNC(=O)C1CCN(S(=O)(=O)c2ccc3[nH]c(=O)ccc3c2)CC1 | . | . | . | . | .
CCC(=O)Nc1ccc(NC(=O)c2ccccn2)cn1 | . | . | 47 | 35 | ?
COc1ccc(C(=O)Cn2c(=N)n(C)c3ccccc32)cc1 | . | . | 85 | 60 | .
O=C(NCc1ccc(Cl)cc1)c1noc2c1CCCC2 | ? | . | 40 | 25 | .
COC1[C@@H](OC)C[C@H](C)[C@@H](OC)C2=CC(=O)C=C(NC(=O)/C(C)=C/C=C\[C@H](OC)[C@@H](OC(N)=O)/C(C)=C/[C@@H]1C)C2=O (some centres not stated) | / | / | . | . | /
C(=N\Nc1nc(Nc2ccccc2)nc(N2CCOCC2)n1)/c1c[nH]c2ccccc12 | ? | ? | . | 20.9 | .
Cc1ccc(OCCNC(=O)CCNC(=O)c2ccc(Cl)cc2)cc1 | . | . | / | / | /
Cc1ccc(OCc2ccc(C(=O)NN)o2)c([N+](=O)[O-])c1 | ? | . | . | 37 | .
CCCCCc1c(C)nc(N2CCc3ccccc32)[nH]c1=O | . | 9.28µM | . | . | .
CC(=C1C(=O)c2ccccc2C1=O)N1CCN(c2ccc(F)cc2)CC1 | . | . | 33 | 14 | .
SMILES | Pf growth 96h | Pf growth 48h | Shiga toxin inh | CHX counter | LmPK inhibitor
CCC(=O)C1CCCN(C(=O)CCc2nnc(-c3ccc4c(c3)OCO4)o2)C1 (configuration not stated) | ? | . | 51 | 38 | .
COC(=O)c1ccc(Cn2nc(C)c([N+](=O)[O-])c2C)o1 | 13µM | . | . | . | .
Cc1ccccc1OCCCC(=O)NC1CCCCC1 | . | . | / | 13.0 | .
CN(C)c1ccc(C(CNC(=O)c2ccc(-c3ccccc3)cc2)N2CCOCC2)cc1 (configuration not stated) | ? | 13µM | / | / | /
O=C(Cc1ccccc1)Nc1ccccc1C(=O)NCC1CCCO1 (configuration not stated) | 13µM | . | . | . | .
CCOc1ccc(-n2c(-c3ccc(Cl)cc3)c[n+]3c2SCC3)cc1 | 0.046µM | 13µM | . | . | .
C=CCn1c(Oc2ccc(C=O)cc2OCC)nc2c1c(=O)n(C)c(=O)n2C | . | .[0.00184 µM] | . | . | .
Cc1cccc(C(=O)Nc2sc3c(c2C(=O)O)CCC3)c1 | . | . | 103 | 42 | .
